Source: PubChem BioAssay AID1159580 (chemical genetic matrix, 2015)
Several values for one entry are separate records, joined by “and”; a condition that tells them apart may be missing. Identical values can stand only once. The whole screen tested about 5,500 compounds, of which about 2,000 (36%) were called active. Inconclusive results (about 18%) are left out. Rule as the data show it: active = normalized growth mostly below about 0.91 (no sharp cut-off); inconclusive = no clear call, values can overlap the other calls; inactive = mostly above about 0.92. The list shows a part of the results.

Assay: chemical genetic growth profiling, strain panel (AID 1159580);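 also: tested at 20 µM; growth read once vehicle control cultures reached saturation at 30 °C; 1 = growth at the plate median or of vehicle wells; lower values mean less growth of the strain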
Settings: S. cerevisiae deletion strains, growth OD

Measured: normalized growth

C[n+]1cccc(C(=O)[O-])c1
inactive: locus YAL013W, strain DEP1, active compounds read low 1.01 | locus YAL021C, strain ccr4, active compounds read low 1.02 | locus YAL026C, strain drs2, active compounds read low 0.972 | locus YAL030W, strain snc1, active compounds read low 0.982 | locus YBL061C, strain skt5, active compounds read low 0.975 | locus YBR009C, strain hhf1, active compounds read low 0.99 | locus YBR021W, strain FUR4, active compounds read low 1 | locus YBR023C, strain chs3, active compounds read low 0.963 | locus YBR171W, strain sec66, active compounds read low 0.958 | locus YBR229C, strain ROT2, active compounds read low 1.01 | locus YBR231C, strain swc5, active compounds read low 0.97 | locus YBR279W, strain paf1, active compounds read low 0.972 | locus YCL011C, strain gbp2, active compounds read low 0.97 | locus YCL016C, strain dcc1, active compounds read low 0.998 | locus YCL029C, strain bik1, active compounds read low 0.993 | locus YCL069W, strain vba3, active compounds read low 0.941 | locus YCR088W, strain abp1, active compounds read low 0.963 | locus YDL005C, strain med2, active compounds read low 0.952 | locus YDL035C, strain GPR1, active compounds read low 1.03 | locus YDL040C, strain nat1, active compounds read low 0.981 | locus YDL074C, strain BRE1, active compounds read low 1.03 | locus YDL101C, strain DUN1, active compounds read low 1.03 | locus YDL134C, strain PPH21, active compounds read low 1.07 | locus YDL185W, strain tfp1, active compounds read low 0.999 | locus YDL192W, strain arf1, active compounds read low 1.01 | locus YDR001C, strain nth1, active compounds read low 0.965 | locus YDR069C, strain doa4, active compounds read low 0.958 | locus YDR101C, strain arx1, active compounds read low 0.995 | locus YDR137W, strain rgp1, active compounds read low 0.974 | locus YDR150W, strain NUM1, active compounds read low 1.01 | locus YDR159W, strain sac3, active compounds read low 0.97 | locus YDR162C, strain NBP2, active compounds read low 1.07 | locus YDR195W, strain ref2 0.91 | locus YDR297W, strain sur2, active compounds read low 0.975 | locus YDR318W, strain mcm21, active compounds read low 0.994 | locus YDR334W, strain swr1, active compounds read low 0.965 | locus YDR335W, strain msn5, active compounds read low 0.952 | locus YDR388W, active compounds read low 0.996 | locus YDR392W, strain spt3, active compounds read low 0.987 | locus YDR502C, strain sam2, active compounds read low 1 | locus YEL003W, strain gim4, active compounds read low 0.964 | locus YEL037C, strain rad23, active compounds read low 0.964 | locus YEL061C, strain CIN8 (second series), active compounds read low 0.923 | locus YEL061C, strain CIN8, active compounds read low 1.01 | locus YER015W, strain faa2, active compounds read low 0.983 | locus YER016W, strain bim1, active compounds read low 0.967 | locus YER110C, active compounds read low 0.995 | locus YER111C, strain swi4, active compounds read low 0.942 | locus YER155C, strain BEM2 (second series), active compounds read low 0.992 | locus YER155C, strain BEM2, active compounds read low 0.999 | locus YER167W, strain BCK2, active compounds read low 1.02 | locus YFR010W, strain ubp6, active compounds read low 0.943 | locus YGL078C, strain dbp3, active compounds read low 0.997 | locus YGL086W, strain mad1, active compounds read low 1 | locus YGL167C, strain pmr1, active compounds read low 0.984 | locus YGL173C, strain kem1, active compounds read low 0.986 | locus YGL227W, strain vid30, active compounds read low 0.957 | locus YGL240W, strain doc1, active compounds read low 0.972 | locus YGL248W, strain PDE1, active compounds read low 1.02 | locus YGL253W, strain hxk2, active compounds read low 0.955 | locus YGR078C, strain PAC10, active compounds read low 1.04 | locus YGR135W, strain pre9, active compounds read low 1 | locus YGR229C, strain SMI1, active compounds read low 1.04 | locus YGR252W, strain gcn5, active compounds read low 0.966 | locus YHR013C, strain ard1, active compounds read low 0.981 | locus YHR027C, strain rpn1, active compounds read low 0.992 | locus YHR030C, strain SLT2, active compounds read low 1.01 and 1.03 | locus YHR079C, strain IRE1 (second series), active compounds read low 1.01 | locus YHR079C, strain IRE1, active compounds read low 1.02 | locus YHR094C, strain hxt1, active compounds read low 0.983 | locus YHR129C, strain ARP1, active compounds read low 1.02 | locus YHR142W, strain chs7, active compounds read low 0.955 | locus YHR200W, strain rpn10, active compounds read low 1.01 | locus YIL066C, strain RNR3, active compounds read low 1.05 | locus YIL073C, strain SPO22, active compounds read low 1.02 | locus YIL125W, strain kgd1, active compounds read low 0.984 | locus YIR030C, strain dcg1, active compounds read low 1.01 | locus YJL092W, strain hpr5, active compounds read low 0.937 | locus YJL095W, strain BCK1 (second series), active compounds read low 0.971 | locus YJL095W, strain BCK1, active compounds read low 1.07 and 1.01 | locus YJL115W, strain asf1, active compounds read low 0.956 | locus YJL129C, strain trk1, active compounds read low 0.936 | locus YJL134W, strain LCB3, active compounds read low 1.01 | locus YJL154C, strain vps35, active compounds read low 0.948 | locus YJL164C, strain tpk1, active compounds read low 0.985 | locus YJL166W, strain qcr8, active compounds read low 0.961 | locus YJL168C, strain set2, active compounds read low 0.999 | locus YJL187C, strain SWE1 (second series), active compounds read low 1.03 | locus YJL187C, strain SWE1, active compounds read low 0.97 | locus YJR043C, strain POL32, active compounds read low 1.04 | locus YJR066W, strain TOR1, active compounds read low 0.975 | locus YJR075W, strain HOC1, active compounds read low 1.03 | locus YKL009W, strain mrt4, active compounds read low 1 | locus YKL068W, active compounds read low 1.01 | locus YKL085W, strain MDH1 (second series), active compounds read low 1.01 | locus YKL085W, strain MDH1, active compounds read low 1.01 | locus YKL160W, strain elf1, active compounds read low 0.996 | locus YKR001C, strain vps1, active compounds read low 0.987 | locus YKR026C, strain gcn3, active compounds read low 0.952 | locus YKR091W, strain srl3, active compounds read low 0.966 | locus YLL001W, strain dnm1, active compounds read low 0.97 | locus YLL026W, active compounds read low 0.989 | locus YLL041C, strain sdh2, active compounds read low 0.963 | locus YLR027C, strain aat2, active compounds read low 0.983 | locus YLR039C, strain RIC1, active compounds read low 1.12 | locus YLR058C, strain SHM2, active compounds read low 1.02 | locus YLR102C, strain apc9, active compounds read low 0.997 | locus YLR113W, strain HOG1, active compounds read low 1.04 | locus YLR221C, strain rsa3, active compounds read low 0.972 | locus YLR258W, strain gsy2, active compounds read low 0.971 | locus YLR262C, strain YPT6 (second series), active compounds read low 0.947 | locus YLR262C, strain YPT6, active compounds read low 1.12 | locus YLR268W, strain sec22, active compounds read low 1.02 | locus YLR320W, strain mms22, active compounds read low 0.975 | locus YLR330W, strain CHS5, active compounds read low 1.02 | locus YLR342W, strain FKS1 (second series), active compounds read low 1.04 | locus YLR342W, strain FKS1, active compounds read low 0.948 | locus YLR357W, strain rsc2, active compounds read low 0.917 | locus YLR370C, strain arc18, active compounds read low 0.972 | locus YLR371W, strain rom2, active compounds read low 0.994 | locus YLR384C, strain iki3, active compounds read low 0.961 | locus YLR418C, strain cdc73, active compounds read low 1.02 | locus YML016C, strain PPZ1, active compounds read low 1.02 | locus YML032C, strain rad52, active compounds read low 1.01 | locus YML120C, strain ndi1, active compounds read low 0.968 | locus YML124C, strain tub3, active compounds read low 0.994 | locus YMR058W, strain fet3, active compounds read low 0.986 | locus YMR078C, strain ctf18, active compounds read low 0.998 | locus YMR125W, strain sto1, active compounds read low 0.939 | locus YMR129W, active compounds read low 0.975 | locus YMR205C, strain PFK2, active compounds read low 0.974 | locus YMR223W, strain ubp8, active compounds read low 1 | locus YMR231W, strain pep5, active compounds read low 0.975 | locus YMR263W, strain SAP30, active compounds read low 1.03 | locus YMR307W, strain GAS1, active compounds read low 1.02 | locus YNL067W, strain RPL9B, active compounds read low 1.03 | locus YNL071W, strain lat1, active compounds read low 0.961 | locus YNL153C, strain GIM3, active compounds read low 1.04 | locus YNL183C, strain NPR1, active compounds read low 0.981 | locus YNL209W, strain ssb2, active compounds read low 0.975 | locus YNL233W, strain BNI4, active compounds read low 1.03 | locus YNL248C, strain rpa49, active compounds read low 0.937 | locus YNL250W, strain rad50, active compounds read low 0.999 | locus YNL271C, strain bni1, active compounds read low 1 | locus YNL298W, strain CLA4, active compounds read low 1.02 | locus YNL307C, strain MCK1, active compounds read low 1 | locus YNL322C, strain KRE1 (second series), active compounds read low 0.948 | locus YNL322C, strain KRE1, active compounds read low 1 | locus YNR049C, strain mso1, active compounds read low 0.962 | locus YNR052C, strain pop2, active compounds read low 1 | locus YOL012C, strain htz1 1.15 | locus YOL147C, strain pex11, active compounds read low 0.996 | locus YOR001W, strain rrp6, active compounds read low 0.933 | locus YOR061W, strain CKA2, active compounds read low 1.02 | locus YOR069W, strain VPS5, active compounds read low 1.01 | locus YOR070C, strain gyp1, active compounds read low 0.987 | locus YOR080W, strain dia2, active compounds read low 0.978 | locus YOR083W, strain WHI5, active compounds read low 0.992 | locus YOR106W, strain vam3, active compounds read low 0.977 | locus YOR136W, strain idh2, active compounds read low 1 | locus YOR144C, strain elg1, active compounds read low 0.989 | locus YOR184W, strain ser1, active compounds read low 1.02 | locus YOR231W, strain MKK1, active compounds read low 1.04 | locus YOR265W, strain rbl2, active compounds read low 0.98 | locus YOR270C, strain vph1, active compounds read low 0.931 | locus YOR290C, strain snf2, active compounds read low 1.01 | locus YOR316C, strain cot1, active compounds read low 1.01 | locus YPL051W, strain arl3, active compounds read low 0.999 | locus YPL055C, strain LGE1, active compounds read low 1.02 | locus YPL078C, strain atp4, active compounds read low 0.963 | locus YPL106C, strain sse1, active compounds read low 0.932 | locus YPL240C, strain hsp82, active compounds read low 0.963 | locus YPL241C, strain CIN2, active compounds read low 1 | locus YPL256C, strain CLN2, active compounds read low 1.02 | locus YPR119W, strain clb2, active compounds read low 1.02 | locus YPR141C, strain kar3, active compounds read low 1.01 | locus YPR163C, strain tif3, active compounds read low 0.997 | locus YPR167C, strain met16, active compounds read low 1.01 | strain wtn01, active compounds read low 1.01
